Screens (PubChem)
Pf growth 48h: Primary qHTS for delayed death inhibitors of the malarial parasite plastid, 48 hour incubation; P. falciparum luciferase growth in erythrocytes, 48 h; 5.9% of 310,000 active; Potency, µM (top dose mostly 28.7 µM), for the others: top-dose activity change, negative = inhibition, actives largely listed as inhibitors; also: potency is read from the fitted curve at half-maximal effect; % is scaled to controls: 0 for no effect and ±100 for the full control effect
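Luciferase-expressing P. falciparum in infected erythrocytes (2% hematocrit, 0.1% parasitemia final) in RPMI 1640/0.5% Albumax were exposed to compound for 48 hours at 37 C, 5% CO2; growth read as luminescence.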
HCV inhibitor: qHTS Assay for Inhibitors of Hepatitis C Virus (HCV) | Potency, µM (series often up to 41.8 µM), for the others: at the top dose activity change, negative = inhibition, most hits filed as inhibitors | 3.4% of 340,000 active | Huh7.5.1 HCVcc-Cre infection, luciferase reporter, 44 h; also: potency is read from the fitted curve at half-maximal effect; % is scaled to controls: 0 for no effect and ±100 for the full control effect
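Cells seeded at 1,000/well and cultured 4 h, then compounds added followed by HCVcc-Cre virus (~0.5 moi). After 44 h further culture, luciferase substrate was added, plates held 15 min at room temperature, and luminescence read for 15 sec.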
Pf growth 96h: Primary qHTS for delayed death inhibitors of the malarial parasite plastid, 96 hour incubation; P. falciparum luciferase reporter growth, 96 h; Potency, µM (top dose mostly 28.7 µM), without a hit: at the top dose activity change, negative = inhibition, most hits filed as inhibitors; 6.9% of 320,000 active; also: potency is read from the fitted curve at half-maximal effect; % is scaled to controls: 0 for no effect and ±100 for the full control effect
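P. falciparum expressing integrated firefly luciferase grown in erythrocytes (2% hematocrit, 0.05% parasitemia final) with compounds for 96 hours at 37 C, 5% CO2. Growth inhibition read as loss of luminescence after adding luciferase detection reagent.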
AMA1-RON2 inh: qHTS for Inhibitors of AMA1-RON; Towards Development of Antimalarial Drug Lead: Primary Screen. Plasmodium falciparum AMA1 (3D7) - RON2 peptide interaction. AlphaScreen AMA1-biotinylated RON2 peptide binding. Potency, µM (titrated, usually from 58.2 µM), without a hit: at the highest dose activity change, negative = inhibition, actives largely listed as inhibitors. 0.2% of 360,000 active. AID 720542, 2013;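 also: potency is read from the fitted curve at half-maximal effect; 0% = vehicle wells and -100% = peptide control; nearly all actives have a fitted effect of over 45% in size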
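AMA1 (3D7) with his tag at 25 nM final met compounds first, then biotinylated RON2 peptide at 25 nM; detection used donor plus acceptor beads, 10 µg/mL apiece, read by AlphaScreen after 30 min at room temperature.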
Shiga inhibitor: A qHTS for Small Molecule Inhibitors of Shiga Toxin; Vero cells, Shiga toxin protein synthesis inhibition reporter; inhibition, % at 38.7 µM; 9.2% of 290,000 active; in the data active = inhibition mostly above about 28%, no sharp cut-off; inactive = mostly below about 43%; also: 0% is about no effect
CHX counter: Cycloheximide Counterscreen for Small Molecule Inhibitors of Shiga Toxin. cell reporter, cycloheximide protein synthesis inhibition counterscreen. max response, %. 12% of 300,000 active. AID 2314, 2010; in the data active = max response mostly above about 13%, no sharp cut-off; inactive = mostly below about 14%; also: read at 38.3 µM for the half of the compounds with a filed dose; 0% is about no effect
CLK4 ADP-Glo: Confirmaiton Assay for Inhibitors of CDC-like Kinase 4 (ADP-Glo Assay); AID 1969, 2009; 80% of 65 active; Potency, µM (highest dose often 80 µM), for the others: at the top dose activity, negative = inhibition, hits mostly inhibitors; recombinant Clk4, RS peptide, ADP-Glo luminescence; shares compounds with Pf growth 48h
Target sequence (Q9HAZ1 whole entry, looked up): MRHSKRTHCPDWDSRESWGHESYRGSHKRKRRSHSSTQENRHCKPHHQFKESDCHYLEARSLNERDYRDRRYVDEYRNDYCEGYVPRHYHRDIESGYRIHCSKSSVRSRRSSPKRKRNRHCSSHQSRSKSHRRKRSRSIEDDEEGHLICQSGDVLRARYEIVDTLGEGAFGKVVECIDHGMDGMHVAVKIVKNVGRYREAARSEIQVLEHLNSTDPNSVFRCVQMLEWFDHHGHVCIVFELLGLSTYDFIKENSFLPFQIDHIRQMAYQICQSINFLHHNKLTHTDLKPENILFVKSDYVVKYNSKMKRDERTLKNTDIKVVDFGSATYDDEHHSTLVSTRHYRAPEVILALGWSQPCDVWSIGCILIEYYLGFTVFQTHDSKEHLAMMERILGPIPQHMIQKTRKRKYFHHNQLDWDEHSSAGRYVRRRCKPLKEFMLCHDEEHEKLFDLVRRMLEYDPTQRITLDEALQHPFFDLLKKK
CLK4 cf ADP-FP: Confirmation Assay for Inhibitors of CDC-like Kinase 4 (ADP-FP Assay); shares compounds with Pf growth 48h; recombinant Clk4, ADP Transcreener FP, RS peptide; Potency, µM (titrated, usually from 80 µM), without a hit: at the top dose activity, negative = inhibition, hits mostly inhibitors; 70% of 65 active; AID 1983, 2009
Numbers without * were called inactive. The list is not random: actives were taken first. Their share in the collection is about 21%. Unless noted, calls follow the shape of the dose curve; as a rule, active = well fitted curve in the direction sought with a large enough effect; inconclusive = small, poorly fitted or top-dose-only effect, or another doubt; inactive = no such curve, though single readings can be large; an effect the other way counts as inactive or inconclusive.

Cc1ccc(S(=O)(=O)NC(=O)Cn2nnc(-c3ccccc3)c2COc2ccc3ccccc3c2)cc1 was read as AMA1-RON2 inh 3%.
CN(Cc1ccco1)c1ncnc2ccc(-c3cccc(Cl)c3)cc12 was read as Pf growth 48h 6.6µM*, Pf growth 96h 9.3µM*, CLK4 ADP-Glo 1.4µM* and CLK4 cf ADP-FP 1.6µM*.
Screening COc1ccc(CC(=O)OC(C)C(=O)NC2CCCCC2C)cc1 (stereo not drawn) returned Pf growth 48h inconclusive, HCV inhibitor 13%, Pf growth 96h 20% and AMA1-RON2 inh 3%.
For c1cncc(CNc2ncnc3ccc(-c4ccco4)cc23)c1 the results were Pf growth 48h inconclusive, Pf growth 96h inconclusive, CLK4 ADP-Glo 2.8µM* and CLK4 cf ADP-FP 8.9µM*.
Screening CN(Cc1ccco1)c1ncnc2ccc(-c3ccc4c(c3)OCO4)cc12 returned Pf growth 48h inconclusive, Pf growth 96h inconclusive, CLK4 ADP-Glo 0.063µM* and CLK4 cf ADP-FP 0.05µM*.
Screening NC(=O)Cn1c(=O)n(CCC(=O)Nc2ccc(F)cc2)c(=O)c2sccc21 returned Pf growth 48h 1%, HCV inhibitor 12%, Pf growth 96h 23%, AMA1-RON2 inh 7%, Shiga inhibitor -4 and CHX counter -5.
Screening CCOc1ccc(NC(=O)CN(C)S(=O)(=O)c2ccc3c(c2)CCC(=O)N3)cc1 returned Pf growth 48h inconclusive, HCV inhibitor -11%, Pf growth 96h inconclusive, AMA1-RON2 inh -6%, Shiga inhibitor 0 and CHX counter -4.
`Cn1c(SCc2ccccc2C#N)nnc1-c1ccncc1` gave Pf growth 48h 44%, HCV inhibitor 17%, Pf growth 96h 0%, AMA1-RON2 inh -3%, Shiga inhibitor -4 and CHX counter -3.
`Cc1csc(CNc2ncnc3ccc(-c4ccc5c(ccn5C)c4)cc23)c1` gave Pf growth 48h 3.7µM*, Pf growth 96h 5.9µM*, CLK4 ADP-Glo 14µM* and CLK4 cf ADP-FP 40µM*.
Cc1csc(CNc2ncnc3ccc(-c4ccco4)cc23)c1 was read as Pf growth 48h inconclusive, Pf growth 96h 7%, CLK4 ADP-Glo -2% and CLK4 cf ADP-FP -9%.
For Cc1csc(CNc2ncnc3ccc(-c4cccc(Cl)c4)cc23)c1 the results were Pf growth 48h 7.4µM*, Pf growth 96h 2.3µM*, CLK4 ADP-Glo 13µM* and CLK4 cf ADP-FP inconclusive.
`CCN(CC)c1nc(C(F)(F)F)nc2c1nnn2Cc1ccccc1` gave Pf growth 48h inconclusive, HCV inhibitor -22%, Pf growth 96h inconclusive, AMA1-RON2 inh 16%, Shiga inhibitor -3 and CHX counter 1.
Screening Cc1cccc(-c2ccc3ncnc(N(C)Cc4ccco4)c3c2)c1 returned Pf growth 48h 12µM*, Pf growth 96h inconclusive, CLK4 ADP-Glo 2.5µM* and CLK4 cf ADP-FP 3.2µM*.
For Cc1cccc(-c2ccc3ncnc(NCc4cc(C)cs4)c3c2)c1 the results were Pf growth 48h 12µM*, Pf growth 96h 9.3µM*, CLK4 ADP-Glo 14µM* and CLK4 cf ADP-FP inconclusive.
Screening COc1cccc(-c2ccc3ncnc(NCc4cccnc4)c3c2)c1 returned Pf growth 48h inconclusive, Pf growth 96h inconclusive, CLK4 ADP-Glo 2.5µM* and CLK4 cf ADP-FP 4.5µM*.
